The text below walks through data of PubChem BioAssay (Tox21).

The nature of experiment [1]: A CellTox Green Cytotoxicity Assay to monitor cytotoxicity in HEK293 cells - 40 hour (AID 1224871). Note: nearly all actives have a fitted effect of over 45% in size. The gist of the method: (§1)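 Nonlytic real-time cytotoxicity: HEK293 + CellTox Green reagent plated, 5 h preincubation, pintool compound addition (23 nL in DMSO), 37 C for 40 h, fluorescence measured at successive time points.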
Experiment [2] is described as follows: qHTS RealTime-Glo MT Cell Viability Assay in HEK293 cells - 16 hour (AID 1224872). Note: nearly all actives have a fitted effect of over 50% in size. Note: potency is the fitted concentration of half-maximal effect. The method in brief:
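Luminescence generated by NanoLuc from substrate produced by living HEK293 cells served as the viability signal. Each value reflects the reading at its stated time point during continuous 40 h compound exposure at 37 C.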
(Quantitative high-throughput screening tests each substance at several concentrations.)

A short description of experiment [3]: qHTS RealTime-Glo MT Cell Viability Assay in HepG2 cells - 8 hour (AID 1224873). Note: nearly all actives have a fitted effect of over 55% in size. The method in brief: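 HepG2 cells mixed with RealTime-Glo MT reagents (NanoLuc plus cell-permeant prosubstrate) were seeded at 600 cells/well, incubated 5 h at 37 C/5% CO2, then pinned with compounds in DMSO; nonlytic luminescence tracked viability during 40 h treatment.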
The nature of experiment [4]: qHTS RealTime-Glo MT Cell Viability Assay in HEK293 cells - 40 hour (AID 1224874). Note: nearly all actives have a fitted effect of over 50% in size. Note: potency is the fitted concentration of half-maximal effect. The conditions noted are these: RealTime-Glo luminescence; max response: active compounds read low. The method in brief:
(§2)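 Cells were seeded together with NanoLuc luciferase and a prosubstrate that viable cells reduce to a luciferase substrate. After a 5 h incubation at 37 C/5% CO2, compounds were added and luminescence was measured repeatedly during 40 h of treatment.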

Experiment [5] can be described thus: A CellTox Green Cytotoxicity Assay to monitor cytotoxicity in HEK293 cells - 24 hour (AID 1224875). Note: series mostly up to about 77 µM; nearly all actives have a fitted effect of over 45% in size. The gist of the method:
as §1

The nature of experiment [6]: A CellTox Green Cytotoxicity Assay to monitor cytotoxicity in HepG2 cells - 16 hour (AID 1224876). Note: nearly all actives have a fitted effect of over 45% in size. The gist of the method: (§3)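 Read-out is fluorescence of a cyanine dye excluded from live cells that stains DNA of dead HepG2 cells, with signal proportional to cytotoxicity. Plates were read at 0, 8, 16, 24, 32 and 40 h after compound addition.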
Experiment [7] in a line: qHTS RealTime-Glo MT Cell Viability Assay in HepG2 cells - 32 hour (AID 1224877). Note: nearly all actives have a fitted effect of over 55% in size. Note: potency is the fitted concentration of half-maximal effect. The method in brief:
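Tox21 10K library screened in qHTS format on HepG2 cells carrying RealTime-Glo reagents. Compounds were added after a 5 h preincubation, and the luminescent signal from continuous culture was measured repeatedly during 40 h treatment.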

Experiment [8] can be described thus: A CellTox Green Cytotoxicity Assay to monitor cytotoxicity in HepG2 cells - 24 hour (AID 1224878). Note: nearly all actives have a fitted effect of over 45% in size. The gist of the method: as §3
A short description of experiment [9]: qHTS RealTime-Glo MT Cell Viability Assay in HEK293 cells - 0 hour (AID 1224880). The gist of the method: as §2
Experiment [10] can be described thus: A CellTox Green Cytotoxicity Assay to monitor cytotoxicity in HepG2 cells - 40 hour (AID 1224879). Note: nearly all actives have a fitted effect of over 40% in size. The method in brief: as §3

The structures appear in SMILES notation. Results filed as inconclusive are left out. A number with no mark means an inactive call. Activity calls are given as the source filed them. Calls come from the whole dose curve; as a rule, active = well fitted curve in the direction sought with a large enough effect in the repeat runs; inconclusive = weak or mixed curves; inactive = no such curve, though single readings can be large; an effect the other way counts as inactive or inconclusive.
% is set by controls: 0 for no effect and ±100 for the full control effect.

Consider `CCOC(=O)C1(c2ccccc2)CCN(CCc2ccc(N)cc2)CC1`, for which the Potency result in experiment [1], in [2], in [3], in experiment [5], in experiment [6] and in [7] was “inactive” each time. In [8], the Potency result is “inactive”. The max response in experiment [4] was -22.8%. Besides, the call in [9] was inactive.

`C[C@H]1CCC[C@H](O)CCCCCc2cc(O)cc(O)c2C(=O)O1`: the Potency entry in [1], in experiment [3], in experiment [5], in experiment [6], in experiment [7] and in experiment [8] was “inactive” in each case. The Potency in [2] is 34.9 µM (active); in [4], 24.7 µM (active). For the same compound, the call in [9] was inactive.

For `CCOC(=O)N(C)C(=O)CSP(=S)(OCC)OCC`, the Potency entry in experiment [1], in [2], in experiment [3], in [5], in [6] and in experiment [7] was “inactive” throughout. In addition, the Potency entry in experiment [8] and in experiment [10] was “inactive” in each case. In addition, the max response in experiment [4] was -10%. The result in experiment [9] was inactive.

Consider `CCC(=O)C(CCN(C)C)(c1ccccc1)c1ccccc1`, for which the Potency entry in [1], in experiment [2], in experiment [3], in [5], in [6] and in experiment [7] was “inactive” in each case. Moreover, the Potency result in experiment [8] and in [10] was “inactive” in each case. Also, in [4], the max response was -20.5%. Moreover, the compound was classed as inactive in experiment [9].

Take `CCCSC(=O)Cl`: the Potency entry in [1], in experiment [2], in [3], in experiment [5], in experiment [6] and in [8] was “inactive” each time. Also, the Potency result in experiment [10] was “inactive”. Besides, the max response in experiment [4] is 9.13%. The compound was called inactive in experiment [9].

As for `O=C(NCO)NCO`, the Potency result in experiment [1], in experiment [2], in [3], in [5], in [6] and in [8] was “inactive” throughout. Moreover, the Potency entry in experiment [10] is “inactive”. In experiment [4], the max response is 2.7%. Moreover, the result in experiment [9] was inactive.

For the compound `OCCSCSCCO`, the Potency result in experiment [1], in [2], in experiment [3], in experiment [5], in experiment [6] and in [7] was “inactive” each time. Also, in experiment [10], the Potency result is “inactive”. For the same compound, the max response in experiment [4] is 10.4%.

`NC(=O)c1cc([N+](=O)[O-])cc([N+](=O)[O-])c1`: the Potency result in experiment [1], in experiment [2], in [3], in [5] and in experiment [6] was “inactive” throughout. For the same compound, the max response in experiment [4] is 4.2%. In [9], the call was inactive.

On to `COC(=O)c1ccccc1S(=O)(=O)NC(=O)Nc1nc(C)cc(C)n1`, for which the Potency entry in experiment [1], in experiment [2], in [3], in experiment [5], in [6] and in experiment [8] was “inactive” throughout. Also, the Potency result in [10] was “inactive”. The max response in [4] is 7.64%. For the same compound, the compound was called inactive in experiment [9].

For `Oc1c(Cl)cccc1Cl`, the Potency result in experiment [1], in experiment [2], in [3], in [6], in experiment [7] and in experiment [8] was “inactive” throughout. The Potency entry in experiment [10] is “inactive”. Also, in experiment [4], the max response is 0.323%. For the same compound, in experiment [9], the call was inactive.

For the compound `CC1CN1P(=O)(N1CC1C)N1CC1C` (centres undefined), the Potency result in experiment [1], in [2], in experiment [3], in [6], in [7] and in experiment [8] was “inactive” each time. Further, the Potency entry in [10] is “inactive”. The max response in experiment [4] is 6.96%.

Consider `Cc1nnc2n1-c1sc(CCC(=O)N3CCOCC3)cc1C(c1ccccc1Cl)=NC2`, for which the Potency result in experiment [1], in experiment [2], in experiment [3], in experiment [5], in experiment [6] and in experiment [8] was “inactive” each time. Also, the Potency entry in [10] was “inactive”. Also, the max response in [4] is -16.7%. In addition, in experiment [9], the outcome was inactive.

Consider `ClC(Cl)C(Cl)Cl`, for which the Potency entry in experiment [1], in experiment [2], in [3] and in experiment [5] was “inactive” in each case. For the same compound, the max response in [4] was 0.239%. Also, the compound was classed as inactive in [9].

Take `Cc1ncc(CNC(=O)N(CCCl)N=O)c(N)n1`: the Potency result in experiment [1], in experiment [2], in [3], in [5], in experiment [6] and in [8] was “inactive” each time. Moreover, the max response in [4] was 2.69%. The result in [9] was inactive.

Consider `ClCCOCOCCCl`, for which the Potency entry in experiment [1], in [2], in experiment [3], in experiment [5], in [6] and in experiment [8] was “inactive” each time. In experiment [10], the Potency entry is “inactive”. In addition, the max response in experiment [4] is -5.52%.

With `CCCCCCI`, the Potency entry in experiment [1], in experiment [2], in [3], in experiment [5], in experiment [6] and in experiment [10] was “inactive” each time. For the same compound, the max response in [4] was -0.352%. For the same compound, in experiment [7], the Potency was 34.7 µM (active). For the same compound, in experiment [9], the compound was classed as inactive.

As to `COC(=O)C(C)Oc1ccc(Oc2ccc(Cl)cc2Cl)cc1` (centres undefined), the Potency entry in experiment [1], in experiment [2], in [3], in experiment [5], in [6] and in experiment [8] was “inactive” each time. In [10], the Potency entry is “inactive”. The max response in experiment [4] is -8.07%. In addition, in experiment [9], the outcome was inactive.

Turning to `C=C(C)CN(CC)c1c([N+](=O)[O-])cc(C(F)(F)F)cc1[N+](=O)[O-]`, the Potency entry in experiment [1], in experiment [2], in experiment [3], in [5], in [6] and in experiment [7] was “inactive” throughout. For the same compound, in [10], the Potency entry is “inactive”. Also, in experiment [4], the max response is 0.654%. Moreover, the compound was classed as inactive in [9].

As for `CCC(C)(C)c1cc(-n2nc3ccccc3n2)c(O)c(C(C)(C)CC)c1`, the Potency result in experiment [1], in experiment [3], in experiment [5], in [6] and in [7] was “inactive” throughout. Also, the Potency in experiment [2] is 24.9 µM (active); in experiment [4], 22.2 µM (active). Besides, in [9], the outcome was inactive.

Take `Nc1cc2c3c(c1)C(c1ccccc1)=N[C@@H](NC(=O)c1cccnc1)C(=O)N3CC2`: the Potency result in experiment [1], in experiment [2], in experiment [3], in [5], in experiment [6] and in [7] was “inactive” in each case. Also, the max response in experiment [4] is -6.57%. Besides, the compound was classed as inactive in experiment [9].

As for `CCCSP(=S)(OCC)Oc1ccc(Cl)cc1Cl` (centres undefined), the Potency result in experiment [1], in [2], in experiment [3], in experiment [5], in experiment [6] and in experiment [8] was “inactive” each time. Moreover, the max response in experiment [4] is 1.03%. Also, the compound was called inactive in experiment [9].

Turning to `COC(=O)c1ccccc1S(=O)(=O)NC(=O)N(C)c1nc(C)nc(OC)n1`, the Potency result in experiment [1], in experiment [2], in experiment [3], in experiment [5], in experiment [6] and in [7] was “inactive” each time. Moreover, in experiment [4], the max response was 10.1%. The compound was classed as inactive in experiment [9].

As for `Cc1cc(C)nc(Nc2ccccc2)n1`, the Potency result in experiment [1], in experiment [2], in experiment [3], in experiment [5], in experiment [6] and in experiment [10] was “inactive” each time. For the same compound, the max response in [4] was -2.72%. The call in experiment [9] was inactive.

For the compound `CC(CCc1ccccc1)NC(C)C(O)c1ccc(O)cc1` (centres undefined), the Potency result in experiment [1], in experiment [2], in experiment [3], in experiment [5], in experiment [6] and in experiment [8] was “inactive” throughout. Moreover, the Potency entry in experiment [10] is “inactive”. Moreover, in experiment [4], the max response is -21.9%.

As to `CC(=O)CCc1ccc2c(c1)OCO2`, the Potency entry in [1], in [2], in experiment [3], in [5], in experiment [6] and in experiment [7] was “inactive” each time. For the same compound, the Potency entry in experiment [8] is “inactive”. For the same compound, in [4], the max response was 0.514%. Also, in experiment [9], the compound was called inactive.

On to `CNCC(=O)c1ccc(O)c(O)c1`, for which the Potency entry in experiment [1], in experiment [2], in experiment [3], in experiment [5], in [6] and in experiment [7] was “inactive” in each case. Moreover, the Potency result in experiment [10] was “inactive”. In experiment [4], the max response was 2.09%.

Consider `C[C@]12CC[C@H]3[C@@H](CC=C4C[C@@H](O)CC[C@@]43C)[C@@H]1CC[C@@H]2O`, for which the Potency entry in experiment [1], in experiment [2], in experiment [3], in experiment [5], in [6] and in experiment [7] was “inactive” each time. Besides, the Potency entry in experiment [10] was “inactive”. The max response in experiment [4] is 8.6%. In addition, the compound was classed as inactive in experiment [9].
